# Compound activity: PubChem, National Center for Advancing Translational Sciences (NCATS)
# Only some compounds are listed: those with a hit (about 2.4% of all), similar ones and a draw of the others.
# Pol eta inh-1 = blocks human DNA polymerase eta activity; Q9Y253; recombinant Pol eta, fluorescent DNA replication assay; Potency, µM (highest dose often 114 µM), for inactives: at the highest dose activity change, negative = inhibition, most hits filed as inhibitors; 1.2% of 390,000 active; also: % is scaled to controls: 0 for no effect and ±100 for the full control effect
#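 Pol eta at 10 nM preincubated with compounds 15 min at room temperature; reaction started with fluorescent substrate (50 nM final) and read kinetically at 0 and 10 min.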
# FEN1 inh-1 = blocks human flap endonuclease 1; P39748; Recombinant FEN1 flap cleavage, fluorescence, 15 min; Potency, µM (top dose mostly 114 µM), for the others: top-dose activity change, negative = inhibition, usual class: inhibitors; 0.35% of 390,000 active; also: % is scaled to controls: 0 for no effect and ±100 for the full control effect; nearly all actives have a fitted effect of over 65% in size
#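 Enzyme 10 nM, 15 min RT preincubation with compound; start with substrate 50 nM final; reads at 0 and 15 min; qHTS titration, four-parameter Hill fit.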
# Pol iota inh = inhibitors of human DNA polymerase iota; Potency, µM (highest dose often 115 µM), for inactives: at the highest dose activity, negative = inhibition, hits mostly inhibitors; Pol iota fluorescent replication assay, 10 min; 1% of 390,000 active
#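 Pol iota at 10 nM preincubated 15 min with compounds at room temperature; reaction started with fluorescent substrate, 50 nM final. Fluorescence read kinetically at 0 and 10 min; buffer-only wells as negative control.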
# Pol beta inh = inhibitors of human DNA polymerase beta; P06746; Pol beta primer extension/strand displacement, fluorescence kinetic; 1.3% of 340,000 active; AID 485314; Potency, µM (doses to about 114 µM), for the others: at the top dose activity change, negative = inhibition, actives largely listed as inhibitors; also: % is scaled to controls: 0 for no effect and ±100 for the full control effect
#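 Curves were derived by four-parameter Hill fits of normalized qHTS data. The kinetic fluorescent primer-extension read was taken at 0 and 10 min after 50 nM substrate, following a 15 min room-temperature preincubation of 10 nM enzyme with compounds.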
# Pol kappa inh-1 = DNA polymerase kappa (human) inhibition; Q9UBT6; purified Pol kappa, fluorescent DNA synthesis assay, 10 min; Potency, µM (titrated, usually from 107 µM), for inactives: at the top dose activity, negative = inhibition, most hits filed as inhibitors; 0.53% of 400,000 active; AID 588579; also: % is scaled to controls: 0 for no effect and ±100 for the full control effect
#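 Kinetic fluorescence screen: compound preincubated 15 min RT with 10 nM enzyme; 50 nM substrate (final) initiates; reads at 0/10 min.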
# WRN inhibitor = WRN helicase (human) inhibition; Q14191; WRN helicase unwinding, fluorescent forked duplex, kinetic; Potency, µM (top dose mostly 114 µM), without a hit: at the top dose activity change, negative = inhibition, actives largely listed as inhibitors; 0.46% of 360,000 active; AID 651768; also: % is scaled to controls: 0 for no effect and ±100 for the full control effect; nearly all actives have a fitted effect of over 55% in size
# Target sequence (Q14191 whole entry, looked up): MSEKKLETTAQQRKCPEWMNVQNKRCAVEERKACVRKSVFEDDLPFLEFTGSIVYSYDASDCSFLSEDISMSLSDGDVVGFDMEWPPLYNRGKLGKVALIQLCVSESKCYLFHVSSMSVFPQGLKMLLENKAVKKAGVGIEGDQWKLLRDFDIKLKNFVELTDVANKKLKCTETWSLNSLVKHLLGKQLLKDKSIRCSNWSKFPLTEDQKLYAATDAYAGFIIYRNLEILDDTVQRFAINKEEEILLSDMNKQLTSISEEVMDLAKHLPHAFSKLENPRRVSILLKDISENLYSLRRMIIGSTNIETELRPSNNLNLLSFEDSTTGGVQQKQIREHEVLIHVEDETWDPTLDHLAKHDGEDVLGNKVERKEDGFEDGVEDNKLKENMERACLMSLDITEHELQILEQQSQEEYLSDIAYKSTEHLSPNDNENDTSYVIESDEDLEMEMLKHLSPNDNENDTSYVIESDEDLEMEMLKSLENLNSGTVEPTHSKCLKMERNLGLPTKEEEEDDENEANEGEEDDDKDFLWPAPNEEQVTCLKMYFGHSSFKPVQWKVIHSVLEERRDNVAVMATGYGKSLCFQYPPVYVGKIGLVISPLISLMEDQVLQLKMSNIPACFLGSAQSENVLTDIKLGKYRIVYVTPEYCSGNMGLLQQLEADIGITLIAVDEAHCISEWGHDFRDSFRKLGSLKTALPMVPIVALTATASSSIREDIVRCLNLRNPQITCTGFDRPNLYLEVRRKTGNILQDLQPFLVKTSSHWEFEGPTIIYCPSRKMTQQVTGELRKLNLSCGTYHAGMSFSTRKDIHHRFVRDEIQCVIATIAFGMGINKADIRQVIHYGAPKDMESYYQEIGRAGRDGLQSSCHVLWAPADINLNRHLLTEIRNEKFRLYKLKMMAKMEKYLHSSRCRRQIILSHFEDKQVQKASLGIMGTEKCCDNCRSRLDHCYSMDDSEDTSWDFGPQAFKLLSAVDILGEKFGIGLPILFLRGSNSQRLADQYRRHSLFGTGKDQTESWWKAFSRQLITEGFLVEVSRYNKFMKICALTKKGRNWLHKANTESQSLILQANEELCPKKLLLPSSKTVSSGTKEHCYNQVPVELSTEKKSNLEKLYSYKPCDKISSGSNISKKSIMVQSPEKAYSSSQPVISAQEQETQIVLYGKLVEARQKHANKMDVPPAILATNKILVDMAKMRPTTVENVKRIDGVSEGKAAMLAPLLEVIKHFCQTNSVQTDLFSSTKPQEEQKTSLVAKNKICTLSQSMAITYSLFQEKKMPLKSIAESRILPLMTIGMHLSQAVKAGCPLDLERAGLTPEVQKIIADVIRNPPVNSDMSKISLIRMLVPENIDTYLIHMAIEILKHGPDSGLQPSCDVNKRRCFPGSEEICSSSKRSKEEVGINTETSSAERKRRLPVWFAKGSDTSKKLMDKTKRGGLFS
#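 WRN at 20 nM final preincubated with compound 15 min at room temperature; reaction started with 100 nM fluorophore/quencher forked duplex oligonucleotide and 2 mM ATP final. Unwinding followed kinetically by red fluorescence (ex 525, em 598 nm).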
# TbPGK inh = TbPGK inhibition, hit validation; shares compounds with Pol kappa inh-1; TbPGK coupled GAPDH assay, Kinase-Glo luminescence; Potency, µM (highest dose often 57.5 µM), without a hit: top-dose activity change, negative = inhibition, actives largely listed as inhibitors; 79% of 500 active; also: % is scaled to controls: 0 for no effect and ±100 for the full control effect; nearly all actives have a fitted effect of over 65% in size
# Pol iota confirm = Confirm cherry-picked inhibitors of human polymerase iota. shares compounds with Pol kappa inh-1. Pol iota primer extension, TAMRA/BHQ fluorescence. Potency, µM, actives largely listed as inhibitors. 77% of 1,500 active
# Pol kappa inh-2 = confirmation of human DNA polymerase kappa inhibitors; AID 720501; Potency, µM, hits mostly inhibitors; purified Pol-kappa, fluorescent strand-displacement substrate; shares compounds with Pol eta inh-1; 76% of 920 active
# Pol eta inh-2 = Pol eta (human) inhibition, cherry-pick confirmation. shares compounds with Pol eta inh-1. Pol eta primer extension, TAMRA/BHQ fluorescence, 10 min. Potency, µM, actives largely listed as inhibitors. 64% of 2,600 active. AID 720502
# FEN1 inh-2 = confirmation of human FEN1 inhibitors; shares compounds with FEN1 inh-1; FEN1 flap cleavage, TAMRA/BHQ2 fluorogenic DNA substrate; Potency, µM, usual class: inhibitors; 79% of 880 active; also: nearly all actives have a fitted effect of over 60% in size
# * marks the source's active call; other numbers are inactive results; i = inactive; u = inconclusive; x = no result shown; [ ] = remark or other dose. Calls follow the shape of the dose curve; as a rule, active = well fitted curve in the direction sought with a large enough effect; inconclusive = small, poorly fitted or top-dose-only effect, or another doubt; inactive = no such curve, though single readings can be large; an effect the other way counts as inactive or inconclusive. Potency is read from the fitted curve at half-maximal effect.
SMILES,Pol eta inh-1,FEN1 inh-1,Pol iota inh,Pol beta inh,Pol kappa inh-1,WRN inhibitor,Pol iota confirm,Pol kappa inh-2,Pol eta inh-2,FEN1 inh-2,others
O=C(O)Cc1c[nH]c2cccc(O)c12,8.91µM*,50.1µM*,u,17.8µM*,22.4µM*,u,18.9*,x,7.57*,47.8*,
COc1ccc(OC)c(C(C)NC(=O)Cn2c(=O)cc(C)c3c(C)nn(-c4ccc(C)cc4)c32)c1 (centres undefined),-11.5%,-10.4%,12.5%,39.3%,-9.9%,x,x,x,x,x,
CCc1cc2c(c(CC)n1)CCC(=O)N2Cc1ccc(-c2ccccc2-c2nn[nH]n2)cc1,x,x,x,x,-11.6%[19.4 µM],x,x,x,x,x,
O=S(=O)(O)c1cc(Cl)cc(N=Nc2ccc(O)cc2O)c1O,12.6µM*,56.2µM*,i,x,-170.3%,50.1µM*,11.9*,6.7*,42.6*,84.9*,
CCOc1ccc(NC(=O)CNC(=O)c2nn(-c3ccc(OC)c(OC)c3)c(=O)c3ccccc23)cc1,-28.0%,11.9%,u,-24.9%,-1.0%,-29.9%,x,x,x,x,
CCc1ccc(C(=O)c2cn(CC(=O)Nc3ccc4c(c3)OCO4)c3ccc(OC)cc3c2=O)cc1,44.7µM*,31.6µM*,u,10µM*,-21.6%,x,21.2*,16.8*,u,67.5*,
CN1\C(=C/C=C/C=C/C=[N+](C)C)C(C)(C)c2ccccc21,39.8µM*,89.1µM*,17.8µM*,15.8µM*,50.1µM*,4.23µM*,37.7*,37.7*,33.8*,84.9*,
N#C/C(=C\c1ccc([N+](=O)[O-])o1)C(=O)Nc1ccc(F)cc1,22.4µM*,-19.1%,u,39.8µM*,79.4µM*,u,u,x,47.8*,47.8*,
N#C/C(=C\c1ccc(OCc2ccc(Cl)cc2)cc1)C(=O)Nc1cccc(C(=O)O)c1,u,u,u,31.6µM*,-8.4%,u,42.3*,x,75.7*,67.5*,
CCc1ccc2nc(N=C(N)N)nc(C)c2c1,-9.6%,u,116.7%,-17.5%,-9.2%,78.5%,x,x,x,x,
COc1ccc(N2C(=O)CS(=O)(=O)C23C(=O)N(Cc2ccc(F)cc2)c2ccc(C)cc23)cc1 (centres undefined),-9.0%,13.8%,3.0%,-15.7%,-17.5%,x,x,x,x,x,
Cc1cccc(C)c1OCC(=O)N/N=C/C=C/c1ccco1,16.6%,-4.0%,-2.9%,-0.6%,-11.1%,6.6%,x,x,x,x,
O=C(Cc1ccc(OCCCc2ccccc2)cc1)NO,x,10.0%,12.9%,x,-4.7%,x,x,x,x,x,
Clc1ccccc1Nc1nnc(-c2ccncc2)s1,3.9%,-1.6%,4.6%,0.2%,-0.7%,u,x,x,x,x,TbPGK inh=14.6µM*
Cc1ccc(C)n1-c1cccc(C(=O)O)c1,x,x,x,1µM*,x,x,8.44*,u,0.169*,21.3*,
COC(=O)C1=COC(OC2OC(CO)C(O)C(O)C2O)C2C1C=CC2(O)CO (centres undefined),17.8µM*,-0.8%,39.8µM*,20µM*,35.5µM*,-23.4%,33.6*,x,26.9*,u,TbPGK inh=8.19µM*
